These results are taken from PubChem BioAssay (NCATS).

“And” between values parts separate entries of the source, which are not always exact repeats. Identical values can stand only once. Results filed as inconclusive are left out. Where a call stands in place of a potency, no number is given. The source made the active and inactive calls. Calls follow the shape of the dose curve; as a rule, active = well fitted inhibition curve with a large enough effect; inconclusive = small, poorly fitted or top-dose-only effect; inactive = flat fitted curve, though single readings scatter.
Potency is read from the fitted curve at half-maximal effect.

Test system in the first experiment: not listed separately
In words: Drug repurposing screens with cells derived from glioblastoma tumor samples (AID 1345199). Also: nearly all actives have a fitted effect of over 40% in size. The note with it: GBM patient neurospheres viability, ATP luminescence, 48 h; at 46.1 µM (top of the series); tumour line C. The method in brief:
(§1)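 Primary testing used CD133+ neurospheres from four GBM patients, seven concentrations, 48 h exposure and ATP-based viability; confirmation added three slower-growing patient lines.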
As to `CN1Cc2c(N)cccc2C(c2ccccc2)C1` (stereo unspecified), the activity, negative = cell killing was -16.4% (inactive).

Consider `C[C@]12C=CC(=O)C=C1CC[C@@H]1[C@@H]2[C@@H](O)C[C@@]2(C)[C@H]1CC[C@]2(O)C(=O)COC(=O)CCC(=O)O`, for which the activity, negative = cell killing was 7.76% (inactive). Consider `OC[C@H]1O[C@@H](OCCc2ccc(O)cc2)[C@H](O)[C@@H](O)[C@@H]1O`, for which the activity, negative = cell killing is 4.11% (inactive). With `C[C@@H]1C[C@H]2[C@@H]3CCC4=CC(=O)C=C[C@]4(C)[C@@]3(F)[C@@H](O)C[C@]2(C)[C@@]1(O)C(=O)COP(=O)(O)O`, the activity, negative = cell killing was -0.678% (inactive). For `CCC(=O)NS(=O)(=O)c1ccc(-c2c(-c3ccccc3)noc2C)cc1`, the activity, negative = cell killing was -3.29% (inactive). On the same count and under the same terms, with `CC[C@H]1OC(=O)C[C@@H](O)[C@H](C)[C@@H](O[C@@H]2O[C@H](C)[C@@H](O)[C@H](N(C)C)[C@H]2O)[C@@H](CCN2C[C@H](C)C[C@H](C)C2)C[C@@H](C)C(=O)/C=C/C(C)=C/[C@@H]1CO[C@@H]1O[C@H](C)[C@@H](O)[C@@H](OC)[C@H]1OC` the figure was -6.47% (inactive).

On to `CC(=O)OC(C)OC(=O)C(C)c1ccc(-c2ccccc2)c(F)c1` (stereo unspecified), for which the activity, negative = cell killing is 1.46% (inactive) and -25.4% (inactive).

A further experiment concerns astro (control astrocytes). The experiment is described as above. The following applies: viability, ATP luminescence, 48 h; series mostly up to 45.9 µM. Summed up:
as §1
Consider `CN1Cc2c(N)cccc2C(c2ccccc2)C1` (stereo unspecified), for which the Potency entry is “inactive”. On to `C[C@]12C=CC(=O)C=C1CC[C@@H]1[C@@H]2[C@@H](O)C[C@@]2(C)[C@H]1CC[C@]2(O)C(=O)COC(=O)CCC(=O)O`, for which the Potency result is “inactive”. With `OC[C@H]1O[C@@H](OCCc2ccc(O)cc2)[C@H](O)[C@@H](O)[C@@H]1O`, the Potency result was “inactive”. Still for that read-out and setting: as for `C[C@@H]1C[C@H]2[C@@H]3CCC4=CC(=O)C=C[C@]4(C)[C@@]3(F)[C@@H](O)C[C@]2(C)[C@@]1(O)C(=O)COP(=O)(O)O`, the entry is “inactive”. Still for that read-out and setting: as for `CCC(=O)NS(=O)(=O)c1ccc(-c2c(-c3ccccc3)noc2C)cc1`, the entry is “inactive”.

Consider `CC[C@H]1OC(=O)C[C@@H](O)[C@H](C)[C@@H](O[C@@H]2O[C@H](C)[C@@H](O)[C@H](N(C)C)[C@H]2O)[C@@H](CCN2C[C@H](C)C[C@H](C)C2)C[C@@H](C)C(=O)/C=C/C(C)=C/[C@@H]1CO[C@@H]1O[C@H](C)[C@@H](O)[C@@H](OC)[C@H]1OC`, for which the Potency result is “inactive”. Same read-out and setting: as for `CC(=O)OC(C)OC(=O)C(C)c1ccc(-c2ccccc2)c(F)c1` (stereo unspecified), the entry is “inactive”.

In the case of `COc1ccc(C[C@H](N)C(=O)N[C@H]2[C@@H](O)[C@H](n3cnc4c(N(C)C)ncnc43)O[C@@H]2CO)cc1`, the Potency is 3.16 µM (active). Still for that read-out and setting: as for `CCC(=O)O[C@]1(C(=O)CCl)[C@@H](C)C[C@H]2[C@@H]3C[C@H](F)C4=CC(=O)C=C[C@]4(C)[C@@]3(F)[C@@H](O)C[C@@]21C`, the entry is “inactive”.
